Test results: the supplement of paper PMC3334620
The full ranking holds about 33,000 sequences; the median of “E-score (-0.5 to 0.5)” is about -0.054, and the highest 2% start at about 0.35. The sample as a whole holds a higher share of the highest values than the screen did.

Molecular target: T1, Stb5 (UniProt P38699)
T1 sequence: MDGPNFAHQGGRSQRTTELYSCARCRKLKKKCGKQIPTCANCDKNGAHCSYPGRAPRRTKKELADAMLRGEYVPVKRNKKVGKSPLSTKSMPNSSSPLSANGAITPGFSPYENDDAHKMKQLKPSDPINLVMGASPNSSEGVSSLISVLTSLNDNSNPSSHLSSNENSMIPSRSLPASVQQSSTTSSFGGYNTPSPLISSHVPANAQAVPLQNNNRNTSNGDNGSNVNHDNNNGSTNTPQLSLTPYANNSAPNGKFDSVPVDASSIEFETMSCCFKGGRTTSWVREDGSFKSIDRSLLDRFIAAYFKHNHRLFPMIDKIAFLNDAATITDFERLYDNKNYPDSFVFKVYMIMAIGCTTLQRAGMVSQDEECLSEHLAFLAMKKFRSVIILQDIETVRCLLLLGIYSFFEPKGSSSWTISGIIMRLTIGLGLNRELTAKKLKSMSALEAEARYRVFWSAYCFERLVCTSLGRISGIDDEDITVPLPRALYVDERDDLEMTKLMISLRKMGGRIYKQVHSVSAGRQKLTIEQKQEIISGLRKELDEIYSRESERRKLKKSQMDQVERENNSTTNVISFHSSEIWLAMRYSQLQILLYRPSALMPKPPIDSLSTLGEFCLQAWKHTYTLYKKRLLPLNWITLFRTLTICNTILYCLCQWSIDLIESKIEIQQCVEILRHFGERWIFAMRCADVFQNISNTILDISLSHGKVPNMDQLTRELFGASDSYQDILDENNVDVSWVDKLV
Assay: PBM E-score (8-mer binding enrichment) (E-score (-0.5 to 0.5)); higher = stronger / more preferred TF binding
Conditions: protein concentration: 200 nM; construct: GST-full length
Method in brief: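 E-scores (a modified Wilcoxon-Mann-Whitney statistic) were assigned by the Universal PBM Analysis Suite to every ungapped eight-base word pooled with its reverse complement. The input came from universal all-10-mer Agilent arrays made double-stranded by primer extension and probed with GST-tagged yeast transcription factors at about 100-200 nM. Fluorescent anti-GST detected bound protein, and masliner normalised the scans.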

| Sequence | PBM E-score |
| --- | --- |
| ACCGGCAC | 0.373 |
| ATGCGGTA | 0.243 |
| TATCCTAA | -0.109 |
| AAAGACCC | 0.0704 |
| ACCGACAC | 0.361 |
| ACTGGCGC | -0.0545 |
| GGGTATCA | -0.079 |
| ATGCCGCG | 0.319 |
| AGAGTTTA | -0.0332 |
| GTCCGAAA | 0.259 |
| ATCGGACC | 0.398 |
| AGCCCCCG | 0.173 |
| ATGTCCCG | 0.219 |
| AAATCCCG | 0.411 |
| AGTTGCTG | -0.167 |
| AGACGCCG | 0.399 |
| GGACTTAA | 0.373 |
| CAATTTTA | -0.00732 |
| TTCTCAAA | -0.128 |

| Sequence | PBM E-score |
| --- | --- |
| CGCTCTAC | -0.0196 |
| CACCCCCC | -0.14 |
| ACCACCGC | 0.391 |
| GCGACAGC | 0.105 |
| AAATTCGA | 0.0745 |
| GTAAGCCA | -0.243 |
| AGGCCCAG | -0.226 |
| AACTTCAC | -0.293 |
| AGACAGGG | -0.161 |
| CCGCGGTC | 0.32 |
| CAAGAGGG | -0.306 |
| ATAAACCC | 0.373 |
| CGCCGGCG | 0.428 |
| GCAAAGGC | 0.115 |
| CTGACCGA | -0.0342 |
| GGACCGCC | 0.288 |
| GGGCGGAA | 0.241 |
| AGGTAACA | -0.111 |
| ACCGCGGG | 0.317 |

| Sequence | PBM E-score |
| --- | --- |
| CGGGCCGA | 0.327 |
| ATCCCCGA | 0.374 |
| ACGTCGGC | 0.27 |
| TAAAAAGA | 0.046 |
| AGTGCTAA | -0.043 |
| GCGCCGCC | 0.331 |
| GCACGGGC | 0.2 |
| AGTCCGAT | 0.414 |
| CGCCAGGA | -0.17 |
| CGGATGTC | 0.223 |
| CGGTCACG | 0.149 |
| GGGACTCA | -0.0395 |
| CTCGATGC | -0.2 |
| AGGTCCTA | 0.0577 |
| GGGAGTGA | -0.0152 |
| CGCAGTTA | 0.359 |
| TGCCCCAA | -0.123 |
| ACCGGGCC | 0.306 |
